# Screens (PubChem)
# MITF TRPM1 inh – reduces MITF-dependent TRPM1 promoter luciferase signal | SK-MEL-5 TRPM1 promoter luciferase, 24 h | inhibition, % at 12.5 µM | 330,000 tested, 0.83% active | AID 488899;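 active means mean inhibition across replicates of 60% or more, whatever share of single replicates reaches that level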
# KKLEB cytotox – counter-screen for CF NF-kB inhibitors: cytotoxicity. KKLEB CF airway cells viability, ATPlite luminescence, overnight; stronger effect = lower value; cells stimulated with P. aeruginosa culture filtrate. activity change (cytotoxicity), % at 5 µM. 360,000 tested, 0.36% active. AID 602141;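 active means corrected activity change at or below -50% at 5 µM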
# Peg3 prom inh – Peg3 promoter activity inhibition. HeLa PEG-Prom luciferase reporter, luminescence, overnight. inhibition, % at 20 µM. 360,000 tested, 1.7% active;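 active means inhibition of at least 50% at 20 µM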
# Shn3 3UTR inh – inhibitors of Schnurri-3 3'UTR reporter in osteoblasts; Clone20 osteoblast Shn3 3'UTR firefly luciferase, 24 h; inhibition, % at 12.5 µM; 360,000 tested, 0.52% active;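 active means mean inhibition of at least 75% with every replicate also reaching 75%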;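 further: 0% = median of neutral control wells and 100% = pilot-screen positive control compound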
# CF NFkB block – blocks PAF-induced NF-kB reporter in cystic fibrosis cells. inhibition, % at 5 µM. 360,000 tested, 0.86% active. AID 588850. KKLEB NF-kB-GFP reporter, GFP fluorescence overnight;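 active means at least 50% inhibition at 5 µM, scaled per plate between neutral and stimulator controls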;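 further: PAF is a Pseudomonas aeruginosa culture filtrate used as stimulus; plate controls were PAF-stimulated DMSO wells for no effect and unstimulated DMSO wells for full effect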
# HIF-2a block – blocks HIF-2a reporter activity. inhibition, % at 18.8 µM. 786-0 RCC cells HIF-2a reporter, luciferase luminescence, overnight. 360,000 tested, 0.72% active. AID 624352;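 active means inhibition of the luminescence signal of 40% or more relative to plate controls, in a single-dose primary screen at 18.75 µM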
# * hit, by the source's call; ? = inconclusive; / = no result given. An excerpt weighted towards active compounds, which were near 2.8% of everything screened.
SMILES,MITF TRPM1 inh,KKLEB cytotox,Peg3 prom inh,Shn3 3UTR inh,CF NFkB block,HIF-2a block
CCCSc1cc(NCCOC(=O)CCC)c([N+](=O)[O-])c2nonc12,-6,-2,56*,4,-6,14
O=C(Nc1ccc(S(=O)(=O)N2CCN(Cc3ccccc3)CC2)cc1)c1cnccn1,19,7,5,82*,-4,17
O=C(Nc1ccccc1N1CCOCC1)c1cnccn1,6,1,7,-2,2,13
CNC(=O)c1c(NC(=O)c2ccc(S(=O)(=O)N3CCCCC3)cc2)sc2c1CCN(C(C)C)C2,-11,-18,-9,7,14,5
Nc1cc(=O)[nH]c(SCC(=O)N2N=C(c3ccc(Cl)cc3)CC2c2ccco2)n1 (stereo not drawn),-9,6,-25,-41,5,-37
C/C=C/COC(=O)c1[nH]c2c(c1C)C(=O)CC(c1ccc(N(C)C)cc1)C2 (stereo not drawn),-27,-26,-40,26,25,-49
O=C(CSc1ccc2nnc(CCNS(=O)(=O)c3ccccc3)n2n1)Nc1nc2ccccc2s1,23,-2,16,-13,-4,-9
COc1cccc(/C=N/Nc2nc(Nc3ccccc3)nc(-n3nc(C)cc3C)n2)c1O,29,-12,32,60,-20,-94
Cc1ccc2[nH]c(O)c(N=Nc3ccccc3[N+](=O)[O-])c2c1,-4,-2,-54,-17,-25,-105
c1ccc(CNc2ncnc3sccc23)cc1,11,-24,-9,57,24,15
Cc1ccc(N/N=C(\C#N)C(N)=S)cc1C,2,0,-8,-35,67*,-80
Cn1ccnc1COc1ccc(C=O)cc1,10,10,-3,-9,-17,10
Cn1c(NCc2ccccc2)nc2c1c(=O)n(Cc1ccc(Br)cc1)c(=O)n2C,9,0,51*,20,2,25
NC(=O)CSc1nc(-c2ccccc2)nc2ccccc12,-32,-4,7,10,-41,-3
CCCN1CCc2c(sc(NC(=O)CCS(=O)(=O)c3ccccc3)c2C(=O)OC)C1,-9,-10,16,8,15,6
O=C(N/N=C/c1cccc(Cl)c1)C(c1ccncc1)N1CCOCC1 (stereo not drawn),-9,-11,-6,5,23,18
O=C1C(Cl)=C(NCCc2ccccc2)C(=O)c2ccccc21,?,4,63*,28,42,-57
O=C1CSC(=S)N1N=Cc1ccc2c(c1)OCO2,-4,14,-12,-8,-13,-16
Cc1ccc(-c2cc(N)n[nH]2)cc1,-4,-3,-1,0,9,-74
O=C(Nc1ccc(Cl)cc1)Nc1ccccc1Sc1ncc([N+](=O)[O-])s1,53,9,-70,-23,21,-182
Cn1ccsc1=NC(=O)c1ccc(S(C)(=O)=O)c([N+](=O)[O-])c1,19,-22,78*,25,35,-2
O=C(O)CCn1c(=O)[nH]c(=O)n(CCC(=O)O)c1=O,13,0,89*,10,3,12
C=CCOc1ccccc1CN(C(=O)CCl)c1ccc2c(c1)OCO2,49,-85*,-18,44,92*,-14
O=C(Nc1ccccc1)c1ccc(F)c(S(=O)(=O)N2CCOCC2)c1,10,-1,1,2,-5,-16
O=C(Nc1c(F)cccc1F)c1cnc(N2CCN(c3ccccn3)CC2)c2ccccc12,30,-5,73*,43,-27,-8
SMILES,MITF TRPM1 inh,KKLEB cytotox,Peg3 prom inh,Shn3 3UTR inh,CF NFkB block,HIF-2a block
COCCN1Cc2cc3cc(C)ccc3nc2SC1=Nc1cccc(OC)c1,-5,-2,-13,-36,2,-23
COc1cc(OC)c2c(-c3cccc(-c4ccc(OC)c(F)c4)c3)cc(=O)oc2c1,53,-12,-38,-9,46,-32
COc1ccccc1NCC(O)Cn1c2ccccc2c2ccccc21 (stereo not drawn),-5,-6,36,-2,7,-4
O=C(Cc1ccccc1)N/N=C/c1cc(Br)cc(Br)c1O,20,-13,54*,25,17,14
Cc1cc(C)c[n+](C2=C([O-])c3ccccc3C(=O)/C2=N\S(=O)(=O)c2cccs2)c1,105*,-8,13,-4,16,15
COc1cc([N+](=O)[O-])cc2sc(NC(=O)c3c(F)cccc3F)nc12,3,7,15,0,-8,-21
COc1ccc(NC(=O)c2cc(S(=O)(=O)N3CCc4ccccc43)cn2C)cc1,/,11,27,23,7,-5
Nc1nnc(SCC(=O)Nc2ccc(N3CCOCC3)cc2)s1,-5,13,-34,91*,-3,-38
O=C(O)c1cccc(NC(=O)c2cccc(NC(=O)C3CCCO3)c2)c1 (stereo not drawn),59,1,48,-3,-20,47*
Cc1ccccc1NC(=O)CCC(=O)N/N=C/c1ccncc1,2,4,12,/,-20,-1
CC1CC2C3CCC4=CC(=O)C=CC4(C)C3(F)C(O)CC2(C)C1(O)C(=O)CO (stereo not drawn),5,49,5,/,77*,25
O=C(Nc1cccc(F)c1)c1cc(S(=O)(=O)NCCC2=CCCCC2)ccc1F,18,-3,15,89*,-9,16
CN(C)CCCN(C(=O)c1ccc2c(c1)CCCC2)c1nc2cc3c(cc2s1)OCO3,-4,7,57*,-3,14,3
CCOc1cc(CNCCO)cc(Br)c1OCc1ccc(Cl)cc1,21,-12,101*,-13,4,-12
CC[n+]1c(/C=C/N(C)c2ccccc2)n(-c2ccccc2)c2ccc(-c3nc4ccccc4s3)cc21,91*,-95*,112*,98*,92*,91*
NCCNc1ccc([N+](=O)[O-])c(Sc2nc3ccccc3[nH]2)c1,-4,8,22,-54,6,27
CC(C)NC(=O)C1(C)CN(S(C)(=O)=O)CC(=O)N1CCCN1CCOCC1 (stereo not drawn),/,/,/,/,/,18
COc1cccc(/C=N/NC(=O)CN2CC(c3ccccc3)CC2=O)c1OC (stereo not drawn),94*,-17,0,13,-12,13
COc1ccc(N2C(=O)c3ccccc3C2=O)cc1,5,-8,-23,6,-32,-23
CN(C)CCN(C(=O)c1ccc(S(=O)(=O)N(C)c2ccccc2)cc1)c1nc2cc3c(cc2s1)OCO3,0,3,-24,-9,18,-54
